# Laboratory results reported in PubChem BioAssay (NCATS).
# Records with an inconclusive call do not appear. Values without a mark were called inactive. Activity calls are given as the source filed them. Calls follow the shape of the dose curve; as a rule, active = well fitted inhibition curve with a large enough effect; inconclusive = small, poorly fitted or top-dose-only effect; inactive = flat fitted curve, though single readings scatter.
# Assay: P-glycoprotein substrates identified in KB-8-5-11 adenocarcinoma cell line, qHTS therapeutic library screen (AID 1346987); also: nearly all actives have a fitted effect of over 65% in size
# Settings: KB-8-5-11 (P-gp overexpressing) viability, CellTiter-Glo, 72 h; series mostly up to 44.5 µM; activity change, negative = cytotoxicity: at the top concentration
# Procedure, shortened: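 In this qHTS, P-gp-rich KB-8-5-11 cells received library compounds across a concentration range. Viability was quantified by luminescence after 72 h at 37 degree C.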
# % is scaled to controls: 0 for no effect and ±100 for the full control effect; potency is read from the fitted curve at half-maximal effect.
Structure (SMILES),"activity change, negative = cytotoxicity",Potency,outcome
O=C(Nc1ccc(S(=O)(=O)Nc2nccs2)cc1)C(c1ccccc1)c1ccccc1,7.58%,,
Cc1cc(O)c(-c2ccc([C@@H](C)CN(C)C)cc2)c2c1[nH]c(=O)c1sccc12,,82 nM (active),
CCN1CCN(Cc2ccc(NC(=O)Nc3ccc(Oc4cc(NC)ncn4)cc3)cc2C(F)(F)F)CC1,0.404%,,
COc1ccc(C(=O)Nc2ncc(-c3ccc(C(=O)O)cc3)s2)cc1,,2910 nM (active),
O=C(NCc1ccc(S(=O)(=O)c2cc(F)cc(F)c2)cc1)c1ccc2nccn2c1,,18.4 nM (active),
c1cc(Nc2cc(C3CC3)[nH]n2)nc(Nc2ccc3nc[nH]c3c2)n1,,6510 nM (active),
CCCN1CCN(c2ccc(C(=O)NC3(C(=O)NCC#N)CCCCC3)cc2)CC1,-8.46%,,
C[C@@H]1O[C@@H](O[C@H]2[C@H](OC(=O)[C@]34CCC(C)(C)C[C@H]3C3=CCC5[C@@]6(C)CC[C@H](O[C@@H]7O[C@H](C(=O)O)[C@@H](O)[C@H](O)[C@H]7O[C@@H]7O[C@H](CO)[C@H](O)[C@H](O)[C@H]7O)[C@@](C)(C=O)C6CC[C@@]5(C)[C@]3(C)C[C@H]4O)O[C@H](C)[C@H](O[C@@H]3O[C@H](C)[C@H](O)[C@H](O)[C@H]3O)[C@@H]2O)[C@H](O)[C@H](O)[C@H]1O[C@@H]1OC[C@@H](O)[C@H](O[C@@H]2O[C@H](CO)[C@@H](O)[C@H](O)[C@H]2O)[C@H]1O (stereo partly drawn),,,inactive [at 5.11 µM]
C/C=C/C=C/C(O)=C1\C(O)=C(C)C(=O)[C@@]2(C)OC(=O)[C@@](C)(NC(=O)/C=C/C(=O)O)[C@@H]12,2.32% [at 17.3 µM],,
O=S(=O)(c1ccc(S(=O)(=O)n2cnc3ccccc32)cc1)N1CCCCCC1,-18.6% [at 17.3 µM],,
CCc1cccc(CC)c1NC(=O)c1nn(C)c2c1CCc1cnc(Nc3ccc(C(=O)NC4CCN(C)CC4)cc3OC(F)(F)F)nc1-2,,3550 nM (active),
O=C(CSc1nc2c(c(=O)n1-c1ccccc1)SCC2)Nc1ccc(-c2ccccc2)cn1,,82 nM (active),
COC(=O)c1ccc(OC(CO)C(O)c2ccc(O)c(OC)c2)c(OC)c1 (stereo not drawn),-9.24%,,
O=C1C=CC(O)(/C=C/C(=O)OC[C@H]2O[C@@H](Oc3ccc(O)cc3)[C@H](O)[C@@H](O)[C@@H]2O)C=C1,4.31% [at 17.3 µM],,
CC(C)[N+]1(C)C2CCC1CC(OC(=O)C(CO)c1ccccc1)C2 (stereo not drawn),-11.6%,,
CC(=O)OC[C@H]1O[C@H](O[C@]2(CO)O[C@H](CO)[C@@H](OC(=O)/C=C/c3ccccc3)[C@@H]2O)[C@H](O)[C@@H](O)[C@@H]1O,6.34% [at 17.3 µM],,
NC(=O)c1cccc(-c2cc(OC(=O)NC3CCCCC3)ccc2O)c1,-7.82%,,
COc1cc(O)c([C@@H](CC(=O)N2CC(C)CC(C)C2)c2ccc3c(c2)OCO3)c(OC)c1 (stereo partly drawn),-16.6%,,
C#CCN(Cc1cc2c(=O)n(C)c(CN3CCN(C)CC3)nc2cc1Cl)c1ccc(C(=O)NCc2cccnc2)cc1,,259 nM (active),

Structure (SMILES),"activity change, negative = cytotoxicity",Potency,outcome
Cc1cc(C)c(Nc2ccnc(Nc3ccc(C#N)cc3)n2)c(C)c1,,9200 nM (active),
CN(C)C(=O)NC1CCC(CCN2CCN(c3cccc(Cl)c3Cl)CC2)CC1 (stereo not drawn),-11.3% [at 9.29 µM],,
O=C(O)CC1CCC(c2ccc(-c3ccc4nc(C(=O)NCc5ccc(OC(F)(F)F)cc5)cn4c3)cc2)CC1 (stereo not drawn),-9.99%,,
NC[C@@](O)(c1ccc(Cl)cc1)c1ccc(-c2cn[nH]c2)cc1,,9200 nM (active),
CCC1C(=O)OC23C=C[C@@H]4C(C(=O)O)=CO[C@H](O[C@@H]12)[C@@H]43 (stereo partly drawn),-24.6%,,
CC(C)CCC[C@@H](C)[C@H]1CC[C@H]2[C@@H]3CC(=O)[C@H]4C[C@@H](O)CC[C@]4(C)[C@H]3CC[C@]12C,-15.6%,,
CN(C)CCn1cc(S(=O)(=O)c2cccc(F)c2)c2cccnc21,-17.9%,,
O=C(Nc1ccccc1)N1CCN(Cc2ccc3ccccc3n2)CC1,-11.9%,,
CC(=O)NCC(=O)N1C2CCC1c1cc(Nc3ncc(C(F)(F)F)c(NC4CCC4)n3)ccc12 (stereo not drawn),,1840 nM (active),
C=C[C@H]1C(O[C@@H]2O[C@H](CO)[C@@H](O)[C@H](O)[C@H]2O)OC=C2C(=O)N3CCc4c([nH]c5ccccc45)[C@H]3C[C@H]21 (stereo partly drawn),,,inactive [at 17.3 µM]
C[C@@H]1CCC/C=C/[C@H]2CC(=O)C[C@@H]2[C@@H](O)/C=C/C(=O)O1,,,inactive
C[C@@H]1CN(Cc2ncccn2)C[C@H]1c1nc2c(cnn2C2CCOCC2)c(=O)[nH]1,-2.62%,,
CC(O)/C=C/C1(O)C2(C)COC1(C)CC(O)C2 (stereo not drawn),-12.4%,,
CC(C)CC(=O)O[C@@H]1OC=C(CO[C@@H]2O[C@H](CO)[C@@H](O)[C@H](O)[C@H]2O)[C@H]2[C@@H]3O[C@H]3[C@@](O)(CO)[C@@H]12,,,inactive [at 17.3 µM]
COc1c2c(cc3c1-c1c(cc4c(c1OC)OCO4)CC(C)C(C)C3)OCO2 (stereo not drawn),-4.87%,,
C=C(C)C1CCC2(C(=O)O)CCC3(C(=O)O)C(CCC4C5(C)CCC(O)C(C)(C(=O)O)C5CCC43C)C12 (stereo not drawn),,,inactive [at 17.3 µM]
COCC1OC(OC(C)(C)C2CCC3(C)C=C(C4CCC5C4(C)CC(O)C4OC(C(C)(C)OC6OC(CO)C(O)C(O)C6NC(C)=O)CCC45C)CCC3O2)C(NC(C)=O)C(O)C1O (stereo not drawn),,,inactive [at 9.29 µM]
CCN(Cc1cccnc1)C(=O)CN(c1ccc(OC)nc1)S(=O)(=O)c1ccccc1C,-2.79%,,
COC(=O)Cc1cc2c(c([N+](=O)[O-])c1)N(C(=O)CC[C@H](N)C(=O)O)CC2,,,inactive
